Compound activity (PubChem BioAssay)
A selection: hits, their analogues and other compounds. The true share with any hit is near 17%.
ATXN2 expr inh: ATXN2 expression inhibition; HEK-293 ATXN2-luciferase reporter, luminescence, 24 h; Potency, µM (titrated, usually from 57 µM), usual class: inhibitors; actives 0.72% (n = 360,000); AID 1745845; note: nearly all actives have a fitted effect of over 55% in size
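ATXN2-luciferase reporter cells (luciferase flanked by upstream and downstream ATXN2 gene portions) were treated 24 h at 37 °C with compounds at up to 57 uM. SteadyGlo luminescence gave expression; GF-AFC fluorescence gave viability.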
DT40 TDP1 no CPT: qHTS for Inhibitors of human tyrosyl-DNA phosphodiesterase 1 (TDP1): qHTS in cells in absence of CPT. DT40 Tdp1-/- hTDP1 cells, no CPT, ATP luminescence, 48 h. Potency, µM (highest dose often 46.2 µM), most hits filed as inhibitors. actives 15% (n = 420,000). AID 686978, 2013; note: nearly all actives have a fitted effect of over 55% in size
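Stably hTDP1-transfected Tdp1-null chicken DT40 cells were treated with library compounds minus camptothecin and grown for at least 48 hr at 37 °C, after which cellular ATP was quantified by luminescence.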
TGFb inhibitor: blocks TGF-b signaling; HepG2 CAGA-GFP TGF-b/SMAD3 reporter, GFP fluorescence, 18 h; TGF-beta stimulated, 500 pg/mL final; Potency, µM (doses to about 46.1 µM), hits mostly inhibitors; actives 1.2% (n = 410,000); AID 588855; note: nearly all actives have a fitted effect of over 65% in size
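HEPG2 CAGA-GFP cells (1000/well, DMEM with 1% FBS) were pre-incubated 2 h at 37 degrees C, given compound by pin tool, then stimulated with TGF-beta at 500 pg/mL final for 18 h before per-cell GFP fluorescence imaging.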
HepG2 tox: counter-screen for TGF-b inhibitors: cytotoxicity in HepG2 cells; HepG2 CAGA-GFP viability, ATP luminescence, 18 h; Potency, µM (titrated, usually from 46.1 µM), most hits filed as cytotoxic; actives 0.76% (n = 410,000)
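HepG2 CAGA-GFP cells (1000/well, DMEM with 1% FBS) received compound, then TGF-beta at 500 pg/mL final, and were incubated 18 hours at 37 degrees C. Viability was read by CellTiter-Glo luminescence. Media-only wells were set as complete cell-killing and DMSO as no toxicity.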
TDP1 cell CPT: DT40-hTDP1 cell growth loss with CPT | chicken DT40 Tdp1-/-;hTDP1 cells + 20 nM CPT, ATP luminescence, 48 h | Potency, µM (top dose mostly 46.2 µM), hits mostly inhibitors | actives 12% (n = 420,000) | AID 686979; note: nearly all actives have a fitted effect of over 55% in size
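Chicken DT40 Tdp1-/- cells stably complemented with human TDP1 were seeded at 400 cells/well in medium containing 20 nM camptothecin, exposed to pin-transferred compounds, and grown at 37 °C for at least 48 hr. Viability was read as ATP luminescence.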
S2 tox: cell viability loss in ATXN counter-screen; S2 cells (HEK-293 line with an ATXN2-luciferase reporter) viability, CellTiter-Fluor protease fluorescence, 24 h; Potency, µM (top dose mostly 56.7 µM), actives largely listed as cytotoxic; actives 0.49% (n = 400,000); AID 651635; note: nearly all actives have a fitted effect of over 40% in size
Of the large screens only hits and unclear results are named; the others gave an inactive call. Calls come from the whole dose curve; as a rule, active = well fitted curve in the direction sought with a large enough effect; inconclusive = small, poorly fitted or top-dose-only effect, or another doubt; inactive = no such curve, though single readings can be large; an effect the other way counts as inactive or inconclusive.

N#Cc1c(Cc2cccc3ccccc23)nn(CCO)c1N	none (no result: DT40 TDP1 no CPT, TDP1 cell CPT)
COc1ccc(C(=O)Nc2cc(NC(=O)c3ccco3)ccc2OC)cc1Cl	none (no result: ATXN2 expr inh, S2 tox)
CCOc1ccc(NC(=O)CNS(=O)(=O)c2ccc(Br)s2)cc1	DT40 TDP1 no CPT inconclusive, TDP1 cell CPT inconclusive
Cc1ccc(-c2nc(CSc3nc4ccccc4c(=O)n3C)cs2)cc1	DT40 TDP1 no CPT 26µM, TDP1 cell CPT 18µM
COc1ccc(OC)c(CN2C(=O)c3ccccc3C2c2nnnn2Cc2ccccc2)c1 (centres undefined)	DT40 TDP1 no CPT 20.6µM, TDP1 cell CPT inconclusive (no result: TGFb inhibitor, HepG2 tox)
NCCCCc1ccc2ccc3cccc4ccc1c2c34	DT40 TDP1 no CPT inconclusive, TGFb inhibitor inconclusive, TDP1 cell CPT 16µM
CCOC(=O)c1c(C)[nH]c(C)c1S(=O)(=O)N1CCC(C(=O)N2CCN(c3cccc(C)c3C)CC2)CC1	ATXN2 expr inh inconclusive, DT40 TDP1 no CPT inconclusive, TGFb inhibitor inconclusive, TDP1 cell CPT 18.4µM, S2 tox inconclusive
O=C(Nc1ccccc1)Nc1ccc(C(=O)N2CCCC2)cc1	ATXN2 expr inh inconclusive, DT40 TDP1 no CPT 12µM, TDP1 cell CPT 21µM
Cc1ccc(C)c(NC(=S)Nc2cccnc2)c1	none
Cc1cc(C)c2c(-n3cccc3)c(NC(=O)OC(C)C)sc2n1	DT40 TDP1 no CPT 21µM, TDP1 cell CPT 18µM
Cc1ccc(S(=O)(=O)N(C)C)cc1-n1c(SCC(=O)Nc2ccc(F)cc2)nc2ccccc2c1=O	DT40 TDP1 no CPT inconclusive, TDP1 cell CPT inconclusive
CCOC(=O)C1=C(N)OC(CCl)=C(C#N)C1c1ccsc1 (centres undefined)	DT40 TDP1 no CPT 2.6µM, TDP1 cell CPT 2.1µM
CCC(CO)Oc1cc(NCc2ccc(C(F)(F)F)cc2)c2ncn(C(C)C)c2c1 (centres undefined)	DT40 TDP1 no CPT inconclusive, TGFb inhibitor inconclusive, TDP1 cell CPT inconclusive, S2 tox inconclusive
Cc1c(C(=O)N/N=C/c2ccccc2)[nH]c2ccc(Cl)cc12	DT40 TDP1 no CPT 6.5µM, TGFb inhibitor inconclusive, TDP1 cell CPT 9.2µM, S2 tox inconclusive (no result: ATXN2 expr inh)
CCC(CO)Oc1cc(NCc2ccccc2O)c2ncn(C(C)C)c2c1 (centres undefined)	ATXN2 expr inh inconclusive, DT40 TDP1 no CPT 18µM, TDP1 cell CPT 15µM
Cc1cc(NC(=O)C(C)(C)C)no1	none
CCN1CCN(C(c2cccc(Cl)c2)c2c(O)cc(C)n(CCOC)c2=O)CC1 (centres undefined)	none (no result: ATXN2 expr inh, S2 tox)
CCOc1cc(/C=C2/C(=N)N3C(=NC2=O)SN=C3S(C)(=O)=O)ccc1OS(=O)(=O)c1ccccc1	DT40 TDP1 no CPT 21µM, TDP1 cell CPT inconclusive (no result: ATXN2 expr inh)
CCOC(=O)CN1N=C(/C=C/c2ccc(C)cc2)CCC1=O	DT40 TDP1 no CPT inconclusive
COc1cc2c(NC3CCN(C)CC3)nc(N3CCN(C)CC3)nc2cc1OCCCN(C)C	DT40 TDP1 no CPT inconclusive, TDP1 cell CPT inconclusive (no result: ATXN2 expr inh, S2 tox)
S=C(NCc1ccc2c(c1)OCO2)NC1CC1	S2 tox inconclusive
COc1ccccc1C1CC(=O)NC(C)=C1C(=O)OCC1CCCO1 (centres undefined)	none
COCCn1c(C)cc(C2=NNC(=Nc3ccccc3)SC2)c1C	DT40 TDP1 no CPT 15.8µM, TDP1 cell CPT 22.4µM
Cc1cccc(Cn2cnc3c(nnn3Cc3ccc(F)cc3)c2=O)c1	DT40 TDP1 no CPT inconclusive, TDP1 cell CPT inconclusive
Cc1ccc(CN2CCSc3ccc(C(=O)N4CCN(c5ccc(Cl)cc5)CC4)cc32)cc1	DT40 TDP1 no CPT 20.6µM, TDP1 cell CPT 14.6µM
CCn1c(=O)cc(OCC(=O)N2CCN(C(=O)c3ccco3)CC2)c2ccccc21	TDP1 cell CPT inconclusive
Cc1ccccc1C(=O)Nc1ccc(Br)cn1	DT40 TDP1 no CPT 21µM, TDP1 cell CPT 9.2µM
Cc1ccc(NC(=O)CSc2nc3ccccc3c(=O)n2CCCC(=O)N2CCCC2)cc1	DT40 TDP1 no CPT 21µM, TGFb inhibitor inconclusive, TDP1 cell CPT 18µM (no result: ATXN2 expr inh, S2 tox)
